Among all 190,000 compounds or so, about 3,100 (1.6%) were called active. For the sample, actives were picked, then their nearest neighbours and some compounds at random. A number with no mark means an inactive call. Cut-off read from the data, not from the text of the source: active = fold change above about 3.3; inconclusive = no clear call, values can overlap the other calls; inactive = below that.
Test: NF-kB upregulation, human neuronal cells – cell-based, HTS, primary screen (AID 1239)
Conditions: NF-kB reporter expression, at 12.5 µM, stronger effect = higher value

SMILES | fold change
Cc1csc(SCC(=O)Nc2sccc2C#N)n1 | 5.12 (active)
CCn1c(N)c(Br)c(=O)[nH]c1=O | 0.94
Cc1cccc(NC(=S)NCCc2ccc(F)cc2)c1C | 1.04
COc1ccccc1CC(=O)Nc1ccc(F)cc1F | 1.07
Fc1ccc2nc(Nc3nc4c(s3)CCCC4)sc2c1 | 3.04
Cc1cc(NS(=O)(=O)c2ccc(NC(=O)c3cccc(OC(F)F)c3)cc2)nc(C)n1 | 1.45
Cc1ccc(-c2nc3ccccc3[nH]2)cc1N | 6.83 (active)
O=C(Nc1cccc([N+](=O)[O-])c1)c1ccc2c(c1)OCO2 | 1.37
CC(O)CNCCOc1cccc(Oc2ccccc2)c1 (stereo not given) | 1.14
COC(=O)c1sc(NC(=O)c2csc3c2CCCC3)nc1C | 4.92 (active)
O=C1C2C3C=CC(C3)C2C(=O)N1c1ccc(-c2nc3ccccc3c(=O)o2)cc1 (stereo not given) | 1.08
CCCOc1ccccc1C1CC(=O)Nc2cc3c(cc21)OCO3 (stereo not given) | 3.71 (active)
NS(=O)(=O)c1cccc(NC(=O)CN2CCCc3ccccc32)c1 | 0.95
O=C(NC1CCCC1)c1ccc(Br)s1 | 1.12
COc1ccccc1OCc1nc2ccccc2s1 | 4.3 (active)
COc1ccc2nc(SCc3ccccc3)nc(C)c2c1 | 9.79 (active)
NS(=O)(=O)c1cccc(NC(=O)COC(=O)/C=C/c2ccco2)c1 | 1.19
CC(C)(C)NC(=O)CN(C(=O)c1ccc(Cl)nc1)c1cccc2ccccc12 | 0.94
O=C1CCCC2=C1C(c1cccs1)CC(=O)N2c1ccc(F)cc1 (stereo not given) | 1.01
S=C(Nc1cccc(Cl)c1)Nc1ccc2cn[nH]c2c1 | 1.36
Cc1ccnc(NC(=O)CCC(=O)N(CC(=O)NCc2ccccc2)Cc2ccco2)c1 | 0.85
CC(=O)Nc1ccc(CN2CCN(Cc3ccc(F)c(F)c3)C(CCO)C2)cc1 (stereo not given) | 1.18
O=C(Nc1ccc(NC(=O)c2cccs2)cn1)c1ccco1 | 4.48 (active)
C(=N\Nc1ccc2ccccc2n1)/c1ccc2c(c1)OCO2 | 1.78
COc1ccc(N2CCN(C(=O)/C(C#N)=C/c3ccccc3)CC2)cc1 | 0.72
O=C(COc1ccc(Cl)cc1)NCc1nnc(SCC(=O)NCC2CCCO2)o1 (stereo not given) | 1.01
CN(CCN1CCOCC1)Cc1nc(-c2ccc3c(c2)OCO3)no1 | 1.23
CCCCCC(=O)Nc1ccc2oc(-c3ccncc3)nc2c1 | 0.96
CC(C)(C)N(CC#CCC(O)(c1ccccc1)C1CCCC1)CCO (stereo not given) | 1.15
CCOC(=O)/C(C#N)=C/c1ccc(N2CCN(Cc3ccccc3)CC2)cc1 | 0.98
